In experiment [1] the test system is Wnt5a (protein binding on small-molecule microarray). Put plainly: small molecules binding Wnt5a protein – biophysical, small-molecule microarray, 635/667 nm fluorescence, primary screen (AID 1142).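 Further: fluorescence read at 667 nm with signal to noise per printed feature.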 Particulars: 635 nm fluorescence, higher = more signal.
Experiment [2] can be described thus: ATP-based viability of Huh7 replicon cells – cell-based, CellTiter-Glo luminescence, basal, 48 h, cytotoxicity control for HCV replication inhibitor project, primary screen (AID 1143).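 Further: Huh7 hepatoma cells carrying a hepatitis C replication reporter with no stimulus; test concentration not given here.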 The settings on record: higher = more signal, called active from +8 up or from −8 down. For orientation: A replicon is a self-replicating genome or part of one, used to study replication in cells.

Experiment [3] is described as follows: Pseudomonas biofilm growth suppression – PAO1 strain, BacTiter-Glo luminescence, LB-PBS, primary screen (AID 1144). Particulars: P. aeruginosa PAO1 biofilm, 12 h, higher = more signal.
The nature of experiment [4]: basal CRE-LacZ reporter activity in PC12 – cell-based, unstimulated, primary screen (AID 1145). The settings on record: no forskolin, luminescence, 4.5 h, higher = more signal, called active from +8 up or from −8 down.
A short description of experiment [5]: forskolin-driven CRE-LacZ activity in PC12 – cell-based, CRE-LacZ reporter, forskolin-stimulated, primary screen (AID 1146).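 Further: PC12 cells with 6xCRE LacZ reporter stimulated by forskolin 10 µM; beta-galactosidase reporter signal reflecting CREB driven transcription.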 Particulars: luminescence, 4.5 h, higher = more signal, called active from +8 up or from −8 down.
The target in experiment [6] is Streptavidin (Streptomyces avidinii) (UniProt P22629). Description: compounds binding control protein streptavidin – biophysical, small-molecule microarray, 635/667 nm fluorescence, artefact control for SMM compound annotation, primary screen (AID 1147).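 Further: signal reflects streptavidin binding to arrayed compounds as a control protein.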 Particulars: higher = more signal.
Experiment [7] is described as follows: probe aInhba binding on compound microarray – biochemical, small-molecule microarray, 635/667 nm fluorescence, primary screen (AID 1148).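 Further: score merges 667nm spot fluorescence with signal-to-noise for antibody binding to printed compounds.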 Particulars: higher = more signal.
In experiment [8] the target is Torsin-1A (Homo sapiens) (UniProt O14656). Put plainly: TOR1A wild-type binding on microarray – cell lysate, small-molecule microarray, lysate, 635/667 nm, primary screen (AID 1149). Particulars: COS7 hTOR1A-WT lysate, 635 nm fluorescence, higher = more signal.
For experiment [9] the target is unchanged. Put plainly: torsin A mutant lysate binding on microarrays – cell lysate, small-molecule microarray, COS7 lysate, 635/667 nm fluorescence, primary screen (AID 1150).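 Further: score pools 667 nm emission and signal to noise measuring lysate protein binding.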 Particulars: COS7 hTOR1A mutant lysate, 635 nm fluorescence, higher = more signal.
The subject of experiment [10] is Sonic hedgehog protein (Shh). Description: Sonic hedgehog microarray binding compounds – biochemical, small-molecule microarray, 635/667 nm fluorescence, primary screen (AID 1151).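 Further: Shh protein binding to compounds spotted on small-molecule microarray slides; score combines spot fluorescence intensity with signal-to-noise across triplicate slides.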 Particulars: 635 nm fluorescence, higher = more signal.
Experiment [11] can be described thus: optical density shifts of acrAB sulA E. coli – strain DRC41, OD650, 48 h, E. coli filamentation inducer project, primary screen (AID 1152).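 Further: E. coli MC1000 strain DRC41 lacking acrAB efflux pump and sulA.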 Particulars: higher = more signal, called active from +8 up or from −8 down.
The nature of experiment [12]: probe aLefty1 binding on compound microarray – biochemical, small-molecule microarray, 635/667 nm fluorescence, primary screen (AID 1153).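 Further: score merges spot fluorescence with signal-to-noise ratio from the scanned slide images.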 The settings on record: higher = more signal.
Experiment [13] is described as follows: plasmodial surface anion channel blockers, osmotic lysis – cell-based, P. falciparum Indochina, OD700, 1 h, primary screen (AID 1154). Particulars: P. falciparum Indochina infected RBC osmotic lysis, higher = more signal, called active from +8 up or from −8 down.
A short description of experiment [14]: plasmodial surface anion channel blockers, osmotic lysis – cell-based, P. falciparum Indochina, OD700, 2 h, primary screen (AID 1155).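 Further: lysis reports solute entry through the parasite surface anion channel PSAC.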 Particulars: P. falciparum Indochina infected erythrocytes, higher = more signal, called active from +8 up or from −8 down.
Experiment [15] is described as follows: changes in parasitized red cell lysis, either direction – P. falciparum Indochina, OD700, 3 h, PSAC antagonist project, primary screen (AID 1156). Particulars: P. falciparum-infected erythrocytes, osmotic lysis, higher = more signal, called active from +8 up or from −8 down.
Experiment [16] in a line: plasmodial surface anion channel blockers, osmotic lysis – cell-based, P. falciparum Indochina, OD700, 18 h, primary screen (AID 1157). Particulars: P. falciparum Indochina infected erythrocytes, osmotic lysis OD700, 18 h; higher = more signal, called active from +8 up or from −8 down.
Experiment [17] in a line: S6 kinase pathway phospho-S6 level changes – cell-based, A549, cytoblot, luminescence, serum-stimulated, primary screen (AID 1158).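 Further: serum-stimulated A549 lung adenocarcinoma cells; signal is phosphorylated S6 detected by cytoblot immunostaining with HRP secondary.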 Particulars: 5 h, higher = more signal.
Experiment [18] addresses NADPH oxidase 2 (Homo sapiens) (UniProt P04839). Description: compounds shifting NOX2 Amplex Red fluorescence – cell-based, HEK293-NOX2, PMA-stimulated, NOX inhibitor project, primary screen (AID 1159). Further: test concentration not given here. The settings on record: 45 min, higher = more signal, called active from +8 up or from −8 down.
The target in experiment [19] is NADPH oxidase 4 (Homo sapiens) (UniProt Q9NPH5). Description: compounds shifting NOX4 Amplex Red fluorescence – cell-based, HEK293-NOX4, tetracycline-induced, NOX inhibitor project, primary screen (AID 1160). Particulars: HEK293-NOX4, Amplex Red H2O2 fluorescence, 45 min; higher = more signal, called active from +8 up or from −8 down.
Experiment [20] deals with NADPH oxidase 5 (Homo sapiens) (UniProt Q96PH1). Description: compounds shifting NOX5 Amplex Red fluorescence – cell-based, HEK293-NOX5, NOX inhibitor project, primary screen (AID 1161). Particulars: HEK293-NOX5, ionomycin, 45 min, higher = more signal.

Calls of active or inactive are those of the source. Unless noted, how the calls were made is not given here.

Sequence of Streptavidin (Streptomyces avidinii) (P22629 whole entry, looked up): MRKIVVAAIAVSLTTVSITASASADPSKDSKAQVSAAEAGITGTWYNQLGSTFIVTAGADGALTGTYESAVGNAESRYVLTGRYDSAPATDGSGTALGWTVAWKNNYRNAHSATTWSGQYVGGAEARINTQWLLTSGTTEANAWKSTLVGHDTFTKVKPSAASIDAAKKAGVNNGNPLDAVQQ
Sequence of NADPH oxidase 2 (Homo sapiens) (P04839 whole entry, looked up): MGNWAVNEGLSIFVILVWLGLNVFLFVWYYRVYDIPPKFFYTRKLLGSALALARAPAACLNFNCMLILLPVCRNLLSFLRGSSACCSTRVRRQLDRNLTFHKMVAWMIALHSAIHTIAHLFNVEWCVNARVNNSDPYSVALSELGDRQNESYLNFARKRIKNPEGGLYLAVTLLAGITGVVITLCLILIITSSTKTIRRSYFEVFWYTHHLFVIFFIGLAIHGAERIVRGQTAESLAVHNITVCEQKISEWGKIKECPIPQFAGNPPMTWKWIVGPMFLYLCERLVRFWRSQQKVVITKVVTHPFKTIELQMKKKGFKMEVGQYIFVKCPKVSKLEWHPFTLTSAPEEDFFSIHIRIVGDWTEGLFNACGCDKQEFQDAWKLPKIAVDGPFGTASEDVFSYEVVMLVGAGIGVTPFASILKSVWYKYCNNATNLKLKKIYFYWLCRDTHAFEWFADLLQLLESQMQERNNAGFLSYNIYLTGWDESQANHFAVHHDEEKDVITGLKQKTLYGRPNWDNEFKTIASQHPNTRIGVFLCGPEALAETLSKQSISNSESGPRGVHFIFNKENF
Sequence of NADPH oxidase 4 (Homo sapiens) (Q9NPH5 whole entry, looked up): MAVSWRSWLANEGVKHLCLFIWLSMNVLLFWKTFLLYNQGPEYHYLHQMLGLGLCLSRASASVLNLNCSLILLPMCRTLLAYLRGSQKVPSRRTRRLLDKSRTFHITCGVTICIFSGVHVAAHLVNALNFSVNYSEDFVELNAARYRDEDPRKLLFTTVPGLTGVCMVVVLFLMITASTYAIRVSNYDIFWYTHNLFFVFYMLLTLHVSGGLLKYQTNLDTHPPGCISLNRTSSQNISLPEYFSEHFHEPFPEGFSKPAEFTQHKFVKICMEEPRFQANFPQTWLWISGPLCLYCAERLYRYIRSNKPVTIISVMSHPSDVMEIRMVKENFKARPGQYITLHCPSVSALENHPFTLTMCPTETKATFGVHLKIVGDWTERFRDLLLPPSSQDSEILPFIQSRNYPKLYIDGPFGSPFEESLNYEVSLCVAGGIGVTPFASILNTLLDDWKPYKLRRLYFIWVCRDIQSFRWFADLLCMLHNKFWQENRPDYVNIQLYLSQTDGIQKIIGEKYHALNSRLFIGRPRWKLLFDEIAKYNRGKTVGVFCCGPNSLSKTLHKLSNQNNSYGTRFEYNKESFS
Sequence of Torsin-1A (Homo sapiens) (O14656 whole entry, looked up): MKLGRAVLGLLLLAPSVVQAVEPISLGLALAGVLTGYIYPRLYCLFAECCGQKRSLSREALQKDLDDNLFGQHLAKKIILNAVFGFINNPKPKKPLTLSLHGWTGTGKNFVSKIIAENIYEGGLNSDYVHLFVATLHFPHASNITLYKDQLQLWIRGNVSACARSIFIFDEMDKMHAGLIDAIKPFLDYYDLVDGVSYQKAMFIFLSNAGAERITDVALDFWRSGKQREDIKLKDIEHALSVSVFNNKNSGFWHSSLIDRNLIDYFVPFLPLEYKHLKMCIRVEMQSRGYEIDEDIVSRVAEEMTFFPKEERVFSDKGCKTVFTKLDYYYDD
Sequence of NADPH oxidase 5 (Homo sapiens) (Q96PH1 whole entry, looked up): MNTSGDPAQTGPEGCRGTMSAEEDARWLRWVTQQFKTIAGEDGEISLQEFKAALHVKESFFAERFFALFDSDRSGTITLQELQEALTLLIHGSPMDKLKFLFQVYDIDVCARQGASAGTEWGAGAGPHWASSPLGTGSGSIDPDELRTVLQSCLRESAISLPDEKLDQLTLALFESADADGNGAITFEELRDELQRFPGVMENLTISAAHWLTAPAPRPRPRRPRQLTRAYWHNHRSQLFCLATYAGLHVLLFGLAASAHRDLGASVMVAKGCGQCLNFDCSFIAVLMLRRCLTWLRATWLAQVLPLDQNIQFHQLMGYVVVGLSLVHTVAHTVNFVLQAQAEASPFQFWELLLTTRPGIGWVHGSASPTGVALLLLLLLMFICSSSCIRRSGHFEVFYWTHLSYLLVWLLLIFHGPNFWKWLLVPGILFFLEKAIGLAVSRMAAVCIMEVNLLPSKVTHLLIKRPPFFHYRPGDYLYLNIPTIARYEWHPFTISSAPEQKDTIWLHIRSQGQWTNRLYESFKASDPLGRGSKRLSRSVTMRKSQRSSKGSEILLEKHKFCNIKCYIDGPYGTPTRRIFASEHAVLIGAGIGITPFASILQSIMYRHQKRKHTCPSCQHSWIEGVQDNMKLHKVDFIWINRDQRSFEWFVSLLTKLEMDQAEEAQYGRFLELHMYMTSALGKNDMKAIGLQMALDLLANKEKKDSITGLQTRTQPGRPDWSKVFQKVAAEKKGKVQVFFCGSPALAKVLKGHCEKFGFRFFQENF

On to `COC(=O)[C@H](C)NC(=O)CCC1CC(OC(=O)NCCc2ccc(F)cc2)CC2(CCCC(COC(=O)NCC(c3ccccc3)c3ccccc3)O2)O1` (stereo not given in full), for which the composite z-score was -0.073 in [1]; 0.688 in [6]; -0.0044 in experiment [7]; -0.311 with Torsin-1A (Homo sapiens) [8]; 0.387 in the experiment with Torsin-1A (Homo sapiens) [9]; 0.282 in [10]. In [12], this compound came in with a composite z-score of -0.194. Besides, the z-score in experiment [2] was -0.169 (inactive); in experiment [3], -0.0102 (inactive); in experiment [4], 1.27 (inactive); in experiment [5] it was -0.187 (inactive); in experiment [11], 0.523 (inactive); in experiment [13] it was 8.81 (active). Further, the z-score in experiment [14] was 2.61 (inactive); in [15], -0.286 (inactive); in [16] it was 0.492 (inactive); in [17] it was 0.71; in experiment [18] it was 0.238 (inactive); in [19], 0.0541 (inactive). In addition, in experiment [20], the z-score is 0.185.

`O=C1[C@H]2[C@H]3[C@H](O)[C@H](O)CC(=NO[C@@H]4O[C@H](CO)[C@@H](O)[C@H](O)[C@H]4O)[C@@H]3CC[C@H]2C(=O)N1Cc1ccccc1`: the composite z-score in experiment [1] was -0.0389; in [6], -0.561; in experiment [7], 0.0925; with Torsin-1A (Homo sapiens) [8] it was -0.333; in the experiment with Torsin-1A (Homo sapiens) [9] it was 0.409; in [10], -0.37. In [12], the composite z-score is -0.115. The z-score in experiment [2] was -0.435 (inactive); in [3], 0.0971 (inactive); in experiment [4] it was -0.929 (inactive); in [5] it was 0.488 (inactive); in [11] it was 0.755 (inactive); in experiment [13] it was 1.3 (inactive). For the same compound, the z-score in [14] is 0.893 (inactive); in experiment [15] it was 0.742 (inactive); in experiment [16], 0.475 (inactive); in experiment [17], 0.62; in [18], 0.0811 (inactive); in experiment [19] it was 1.14 (inactive). Further, in [20], the z-score is -0.0503.

For the compound `Cc1ccc(S[C@]2(C(=O)NCC(F)(F)F)CC(=O)N(Cc3ccccc3Cl)[C@@H]2c2ccc(CO)cc2I)cc1`, the composite z-score is -0.273 in experiment [1]; -0.809 in experiment [6]; -0.152 in [7]; -0.396 in the experiment with Torsin-1A (Homo sapiens) [8]; 0.288 with Torsin-1A (Homo sapiens) [9]; -0.155 in experiment [10]. The composite z-score in experiment [12] stood at 0.051. Also, the z-score was -1.36 (inactive) in experiment [2]; 0.977 (inactive) in experiment [3]; 3.13 (inactive) in experiment [4]; 2.82 (inactive) in experiment [5]; 0.973 (inactive) in experiment [11]; 5.02 (inactive) in experiment [13]. Further, the z-score in experiment [14] was 0.898 (inactive); in experiment [15], 0.276 (inactive); in experiment [16] it was 0.524 (inactive); in [17], -0.35; in experiment [18], 0.861 (inactive); in experiment [19], -1.67 (inactive). In experiment [20], the z-score stood at 0.799.

For the compound `CCN(CC)c1ccc(N2CC=CC34O[C@@H]5/C=C\CCC(C)OC(=O)C5[C@H]3C(=O)N(CCCO)[C@@H]4C2=O)cc1` (stereo not given in full), the composite z-score is 0.0023 in experiment [1]; -0.946 in experiment [6]; -0.211 in experiment [7]; 1.23 with Torsin-1A (Homo sapiens) [8]; 2.02 in the experiment with Torsin-1A (Homo sapiens) [9]; -0.403 in experiment [10]. The same compound had a composite z-score in experiment [12] of -0.191. Further, the z-score in experiment [2] is -0.682 (inactive); in experiment [3] it was 3.06 (inactive); in experiment [4] it was 0.0564 (inactive); in experiment [5], -0.102 (inactive); in [11], -0.074 (inactive); in experiment [13], 1.43 (inactive). In addition, the z-score in experiment [14] was -0.223 (inactive); in experiment [15], -0.0086 (inactive); in experiment [16] it was -0.18 (inactive); in [17], -0.473; in [18] it was 0.056 (inactive); in experiment [19] it was -1.51 (inactive). Besides, the z-score in [20] is 0.975.

These data come from PubChem BioAssay.
